Screening results as filed in PubChem.
Sampled rows, rich in hits. Any-hit rate of the full collection: about 3.9%.
Anthrax LF prot: inhibitors of Bacillus anthracis lethal factor protease. P15917. multiplex microsphere protease cleavage assay, LF. inhibition, % at 10 µM. 360,000 compounds, 0.12% hits. AID 588501; note: plate controls were buffer without enzyme for full effect and enzyme alone for no effect
CCHF vOTU inh: blocks the CCHF virus ovarian tumor domain protease; CCHFV vOTU protease, Pep-AMC fluorescence; inhibition, % at 11.5 µM; 370,000 compounds, 0.55% hits; AID 651958; in the data active = inhibition above about 30%; note: 0% = vehicle wells with enzyme and 100% = no enzyme wells
BoNT A protease: BoNT A light chain protease inhibition | AID 588499 | inhibition, % at 10 µM | multiplex microsphere protease substrate cleavage, flow cytometry | 360,000 compounds, 0.17% hits; note: plate controls were buffer without enzyme for full effect and enzyme alone for no effect
BoNT-F LC inh: BoNT F light chain protease inhibition; Multiplex microsphere protease cleavage assay, flow cytometry; inhibition, % at 10 µM; 360,000 compounds, 0.22% hits; in the data active = inhibition above about 35%, passing the limit was not always enough; inconclusive = no clear call, values can overlap the other calls; note: plate controls were buffer without enzyme for full effect and enzyme alone for no effect
3CLpro inhibitor: SARS-CoV 3CLpro protease inhibition; P0C6X7; recombinant SARS-CoV 3CLpro, quenched FRET peptide cleavage; inhibition, % at 6 µM; 290,000 compounds, 0.14% hits; AID 1706; in the data active = inhibition above about 12%
Autofluor counter: flagged as autofluorescent in microsphere protease counterscreen; fluorescence intensity (no concentration beside the values); compound autofluorescence counterscreen, microsphere flow cytometry; active compounds read high; 360,000 compounds, 3.1% hits; in the data active = fluorescence intensity above about 16000; inconclusive = no clear call, values can overlap the other calls
* = called active by the depositor. Cut-off read from the data, not from the text of the source, unless noted: active = inhibition above about 30%; inconclusive = no clear call, values can overlap the other calls; inactive = below that.

Screening CCOc1ccccc1-c1n[nH]c(=S)o1 returned Anthrax LF prot -1, CCHF vOTU inh 4, BoNT A protease -5, BoNT-F LC inh -6, 3CLpro inhibitor -2 and Autofluor counter 17280*.
`NC1CCCCC1N=Cc1c(O)n(CCc2ccc(F)cc2)c(=O)[nH]c1=O` (stereo unspecified) gave Anthrax LF prot -6, CCHF vOTU inh -10, BoNT A protease 3, BoNT-F LC inh 45*, 3CLpro inhibitor 4 and Autofluor counter inconclusive.
`Cc1c(NC(=O)C(C)OC(=O)Cc2ccccc2)c(=O)n(-c2ccccc2)n1C` (stereo unspecified) gave Anthrax LF prot 1, CCHF vOTU inh -21, BoNT A protease -3, BoNT-F LC inh -4, 3CLpro inhibitor -3 and Autofluor counter 24503*.
Screening C=CCn1c(N)c(-c2nc3ccccc3n2C)sc1=S returned Anthrax LF prot 14, CCHF vOTU inh -10, BoNT A protease 11, BoNT-F LC inh 1, 3CLpro inhibitor 3 and Autofluor counter 22610*.
`O=C(NC1CCCCN(Cc2ccc(Cl)cc2)C1=O)c1ccc(F)c(F)c1` (stereo unspecified) gave CCHF vOTU inh 9.
For COC(=O)c1ccccc1S(=O)(=O)N(CCCO)Cc1cc2c(C)ccc(C)c2[nH]c1=O the results were Anthrax LF prot -6, CCHF vOTU inh -15, BoNT A protease -1, BoNT-F LC inh 2, 3CLpro inhibitor -4 and Autofluor counter 22748*.
For Cc1cc(NC(=O)c2cnn3c(C(F)F)cc(-c4ccccc4)nc23)no1 the results were Anthrax LF prot -1, CCHF vOTU inh 3, BoNT A protease inconclusive, BoNT-F LC inh 1, 3CLpro inhibitor 1 and Autofluor counter 22272*.
For Cc1cccc(NC(=O)/C=C/c2cccs2)n1 the results were Anthrax LF prot -1, CCHF vOTU inh 5, BoNT A protease -2, BoNT-F LC inh -3, 3CLpro inhibitor -6 and Autofluor counter 21452*.
COc1ccc(S[C@]2(C(=O)N3CCOCC3)CC(=O)N(c3ccc(OC)cc3)[C@@H]2c2ccc(OC)cc2)cc1 was read as CCHF vOTU inh 12.
`CCNC(=O)CC1C(=O)N(c2ccc(C)cc2)C(=O)N1CCc1ccc(OC)c(OC)c1` (stereo unspecified) gave Anthrax LF prot 1, CCHF vOTU inh 2, BoNT A protease 1, BoNT-F LC inh 8, 3CLpro inhibitor 1 and Autofluor counter 9404.
CCCCn1c(SCC(=O)Nc2nnc(C(C)C)s2)nc2c1c(=O)n(C)c(=O)n2C was read as Anthrax LF prot 0, CCHF vOTU inh -1, BoNT A protease 0, BoNT-F LC inh 1, 3CLpro inhibitor -1 and Autofluor counter 20755*.
Screening O=C(CSc1nnc2scc(-c3ccc(Cl)cc3)n12)NCc1ccco1 returned Anthrax LF prot -5, CCHF vOTU inh 3, BoNT A protease -7, BoNT-F LC inh -10, 3CLpro inhibitor -3 and Autofluor counter 25480*.
O=C(Nc1ccc(-c2nc3ccccc3o2)c(O)c1)c1cc(-n2cnnc2)ccc1Cl was read as Anthrax LF prot 1, CCHF vOTU inh -49, BoNT A protease -2, BoNT-F LC inh -2, 3CLpro inhibitor 1 and Autofluor counter 21640*.
`COC(=O)c1ccccc1NC(=O)C1CCCN(S(=O)(=O)c2ccc(F)cc2)C1` (stereo unspecified) gave Anthrax LF prot 1, CCHF vOTU inh 2, BoNT A protease -1, BoNT-F LC inh 2, 3CLpro inhibitor 2 and Autofluor counter 4741.
Screening CC(=O)NNC(=O)c1ccncc1 returned Anthrax LF prot -3, CCHF vOTU inh -9, BoNT A protease 0, BoNT-F LC inh -3, 3CLpro inhibitor -7 and Autofluor counter 5903.
`CC(C)(C)c1ccc(S(=O)(=O)N2CCCC(C(=O)NCc3ccco3)C2)cc1` (stereo unspecified) gave CCHF vOTU inh 2.
`O=C1Nc2ccccc2/C1=C/c1cnc[nH]1` gave Anthrax LF prot -7, CCHF vOTU inh 2, BoNT A protease 3, BoNT-F LC inh 0, 3CLpro inhibitor -4 and Autofluor counter 19606*.
For C[C@@H]1CN([C@@H](C)CO)C(=O)CCCn2nncc2CO[C@@H]1CN(C)C(=O)Nc1ccccc1C(F)(F)F the results were Anthrax LF prot -2, CCHF vOTU inh 27, BoNT A protease 0, BoNT-F LC inh 4 and Autofluor counter 2873.
Screening COc1ccc2nc(-c3ccc(CN4CCC(c5nc6ccccc6[nH]5)CC4)cc3)c(-c3ccccc3)nc2c1 returned CCHF vOTU inh -13.
Screening Cc1ccc(-c2cc(C(=O)NN=Cc3cccc(OCc4ccccc4)c3)[nH]n2)cc1C returned CCHF vOTU inh 7.
For CCOC(=O)N1CCC(NC(=O)CSCc2nc(-c3ccc(OC)c(OC)c3)oc2C)CC1 the results were Anthrax LF prot 0, CCHF vOTU inh 5, BoNT A protease inconclusive, BoNT-F LC inh -3, 3CLpro inhibitor -1 and Autofluor counter 20515*.
